Reference: PubChem BioAssay (NCATS)
Inconclusive results are not listed. The source made the active and inactive calls. The call rests on the fitted dose curve; in most records, active means well fitted inhibition curve with a large enough effect; inconclusive means small, poorly fitted or top-dose-only effect; inactive means flat fitted curve, though single readings scatter.

What was measured:
PC49 = assay: qHTS profiling for inhibitors of Plasmodium falciparum proliferation (AID 504749);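 further: 0% = DMSO vehicle and full inhibition = artemisinin control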; settings: P. falciparum in erythrocytes, SYBR Green DNA, 72 h; series mostly up to 28.7 µM
Method in brief: (§1)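 Parasite proliferation within erythrocytes, 72 h exposure. Endpoint: SYBR Green I fluorescence after overnight lysis at room temperature. Controls: 0.29 uM artemisinin, DMSO.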

SC27B = assay: as above; settings: P. falciparum in erythrocytes, SYBR Green DNA, 72 h; series mostly up to 28.7 µM
Method in brief: as §1

TAB109 = assay: as above; settings: P. falciparum in erythrocytes, SYBR Green DNA, 72 h; series mostly up to 28.7 µM
Method in brief: as §1

TAB113 = assay: as above; settings: P. falciparum in erythrocytes, SYBR Green DNA, 72 h; series mostly up to 28.7 µM
Method in brief: as §1

TAB165 = assay: as above; settings: P. falciparum in erythrocytes, SYBR Green DNA, 72 h; series mostly up to 28.7 µM
Method in brief: as §1

W2 = assay: as above; settings: P. falciparum in erythrocytes, SYBR Green DNA, 72 h; series mostly up to 28.7 µM
Method in brief: as §1

CRL-7250 = normal cell line; assay: Cytotoxic Profiling of Annotated Libraries Using Quantitative High-Throughput Screening (AID 1296008); settings: Five cell lines viability, CellTiter-Glo ATP luminescence, 48-72 h; stronger effect = lower value; on max response: on the % scale 0 is the no-effect control and ±100 the full control effect
Method in brief: (§2)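 Compounds were pin-transferred onto cells and incubated 48 or 72 hr at 37 degree Celsius, 95% humidity. CellTiter-Glo was added, plates sat 10 min at room temperature, then ATP-coupled luminescence was imaged as the viability read-out.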

HEK293 = assay: as above; settings: Five cell lines viability, CellTiter-Glo ATP luminescence, 48-72 h; stronger effect = lower value
Method in brief: as §2

HaCat = assay: as above; settings: Five cell lines viability, CellTiter-Glo ATP luminescence, 48-72 h; stronger effect = lower value
Method in brief: as §2

KB-3-1 = assay: as above; settings: Five cell lines viability, CellTiter-Glo ATP luminescence, 48-72 h, stronger effect = lower value
Method in brief: as §2

NIH3T3 [1] = assay: as above; settings: Five cell lines viability, CellTiter-Glo ATP luminescence, 48-72 h; stronger effect = lower value
Method in brief: as §2

MCC-13 = assay: qHTS assay to identify novel small-molecules to repurpose for Merkel cell carcinoma treatment (AID 1296009); settings: MCC and control cell lines, CellTiter-Glo viability, 72 h; series mostly up to 46 µM
Method in brief: (§3)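 qHTS format: cells treated with library compounds in DMSO across 8 (NPC) or 11 (MIPE) concentrations. Readout after 72 hr at 37 degree celsius was CellTiter-Glo luminescence.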

MCC-26 = assay: as above; settings: MCC and control cell lines, CellTiter-Glo viability, 72 h; series mostly up to 46 µM
Method in brief: as §3

MKL-1 = assay: as above; settings: MCC and control cell lines, CellTiter-Glo viability, 72 h; series mostly up to 46 µM
Method in brief: as §3

MKL-2 = assay: as above; settings: MCC and control cell lines, CellTiter-Glo viability, 72 h; series mostly up to 46 µM
Method in brief: as §3

NIH3T3 [2] = assay: as above; settings: MCC and control cell lines, CellTiter-Glo viability, 72 h; at 44.8 µM (top of the series) unless noted
Method in brief: as §3

UISO = assay: as above; settings: MCC and control cell lines, CellTiter-Glo viability, 72 h; series mostly up to 46 µM
Method in brief: as §3

WaGa = assay: as above; settings: MCC and control cell lines, CellTiter-Glo viability, 72 h; series mostly up to 46 µM
Method in brief: as §3
Further: nearly all actives have a fitted effect of over 60% in size.

O=C(O)CNC(=O)c1ccccc1I
inactive: Potency (PC49) | Potency (SC27B) | Potency (TAB109) | Potency (TAB113) | Potency (TAB165) | Potency (W2) | max response (CRL-7250) 4.72% | max response (HEK293) -1.69% | max response (HaCat) -16.3% | max response (KB-3-1) 7.37% | outcome (NIH3T3 [1]) | outcome (MCC-13) | outcome (MCC-26) | outcome (MKL-1) | outcome (MKL-2) | outcome (NIH3T3 [2]) | outcome (UISO) | outcome (WaGa)

Cn1c([N+](=O)[O-])cnc1COC(N)=O
inactive: Potency (PC49) | Potency (SC27B) | Potency (TAB109) | Potency (TAB113) | Potency (TAB165) | Potency (W2) | max response (CRL-7250) -9.26% | max response (HEK293) 2.06% | max response (HaCat) -19.4% | max response (KB-3-1) -4.93% | max response (NIH3T3 [1]) 2.03% | outcome (MCC-13) | outcome (MCC-26) | outcome (MKL-1) | outcome (MKL-2) | outcome (UISO) | outcome (WaGa)

CC(O)CCCCn1c(=O)c2c(ncn2C)n(C)c1=O (stereo not given)
inactive: Potency (PC49) | Potency (SC27B) | Potency (TAB109) | Potency (TAB113) | Potency (TAB165) | Potency (W2) | max response (CRL-7250) 2.98% | max response (HEK293) 0.321% | max response (HaCat) -6.07% | max response (KB-3-1) -8.11% | max response (NIH3T3 [1]) 4.47% | outcome (MCC-13) | outcome (MCC-26) | outcome (MKL-1) | outcome (MKL-2) | outcome (UISO) | outcome (WaGa)

CCc1cccc(CC)c1NC(=O)CN(CC(=O)O)CC(=O)O
inactive: Potency (PC49) | Potency (SC27B) | Potency (TAB109) | Potency (TAB113) | Potency (TAB165) | Potency (W2) | max response (CRL-7250) -19.6% | max response (HEK293) -1.81% | max response (HaCat) -2.45% | max response (KB-3-1) -15.5% | max response (NIH3T3 [1]) -0.454% | outcome (MCC-13) | outcome (MCC-26) | outcome (MKL-1) | outcome (MKL-2) | outcome (UISO) | outcome (WaGa)

NC(=O)CC[C@@H](N)C(=O)O
inactive: Potency (PC49) | Potency (SC27B) | Potency (TAB109) | Potency (TAB113) | Potency (TAB165) | Potency (W2) | max response (CRL-7250) -0.379% | max response (HEK293) -7.81% | max response (HaCat) -14.8% | max response (KB-3-1) -2.46% | max response (NIH3T3 [1]) 0.058% | outcome (MCC-13) | outcome (MCC-26) | outcome (MKL-1) | outcome (MKL-2) | outcome (UISO) | outcome (WaGa)

C/C=C/C(=O)N(CC)c1ccccc1C
inactive: max response (CRL-7250) -6.75% | max response (HEK293) 0.227% | max response (HaCat) 0.376% | max response (KB-3-1) 21.1% | max response (NIH3T3 [1]) 1.85% | outcome (MCC-13) | outcome (MCC-26) | outcome (MKL-1) | outcome (MKL-2) | outcome (UISO) | outcome (WaGa)

CN[C@@H]1[C@@H](O)[C@@H](O[C@@H]2[C@H](O)[C@H](O[C@H]3OC(CN)=CC[C@H]3N)[C@@H](N)C[C@H]2N)OCC1(C)O (stereo not given in full)
inactive: max response (CRL-7250) 2.42% | max response (HEK293) 4.89% | max response (HaCat) 1.23% | max response (KB-3-1) 25.6% | max response (NIH3T3 [1]) 2.74% | outcome (MCC-13) | outcome (MCC-26) | outcome (MKL-1) | outcome (MKL-2) | outcome (UISO) | outcome (WaGa)

Cc1c(C)c2c(c(C)c1OC(=O)c1cccnc1)CC[C@@](C)(CCC[C@H](C)CCC[C@H](C)CCCC(C)C)O2
inactive: Potency (PC49) | Potency (SC27B) | Potency (TAB109) | Potency (TAB113) | Potency (TAB165) | Potency (W2) | outcome (CRL-7250) | max response (HEK293) -1.31% | max response (HaCat) 0.9% | max response (KB-3-1) 1.29% | outcome (NIH3T3 [1]) | outcome (MCC-13) | outcome (MCC-26) | outcome (MKL-1) | outcome (MKL-2) | outcome (NIH3T3 [2]) | outcome (UISO) | outcome (WaGa)

CC(C)CCOC(=O)c1ccc(N(C)C)cc1
inactive: Potency (PC49) | Potency (SC27B) | Potency (TAB109) | Potency (TAB113) | Potency (TAB165) | Potency (W2) | max response (CRL-7250) -21% | max response (HEK293) -23.8% | max response (HaCat) -5.98% | max response (KB-3-1) 11.7% | max response (NIH3T3 [1]) -25.1% | outcome (MCC-13) | outcome (MCC-26) | outcome (MKL-1) | outcome (MKL-2) | outcome (UISO) | outcome (WaGa)

CCCCCCCC(=O)OCC(O)CO (stereo not given)
inactive: Potency (PC49) | Potency (SC27B) | Potency (TAB109) | Potency (TAB113) | Potency (TAB165) | Potency (W2) | max response (CRL-7250) -18.7% | max response (HEK293) -8.91% | max response (HaCat) -12% | max response (KB-3-1) -2.18% | max response (NIH3T3 [1]) -10.3% | outcome (MCC-13) | outcome (MCC-26) | outcome (MKL-1) | outcome (MKL-2) | outcome (UISO) | outcome (WaGa)

CCOc1ccc(C(=O)OCCN(CC)CC)cc1
inactive: Potency (PC49) | Potency (SC27B) | Potency (TAB109) | Potency (TAB113) | Potency (TAB165) | Potency (W2) | max response (CRL-7250) -0.597% | max response (HEK293) 1.58% | max response (HaCat) -25.1% | max response (KB-3-1) -3.59% | max response (NIH3T3 [1]) -1.32% | outcome (MCC-13) | outcome (MCC-26) | outcome (MKL-1) | outcome (MKL-2) | outcome (UISO) | outcome (WaGa)

CC(C)(C)C(=O)OCOC(=O)[C@@H]1N2C(=O)[C@@H](NC(=O)[C@H](N)c3ccccc3)[C@H]2SC1(C)C
inactive: Potency (PC49) | Potency (SC27B) | Potency (TAB109) | Potency (TAB113) | Potency (TAB165) | Potency (W2) | max response (CRL-7250) -7.59% | max response (HEK293) -3.05% | max response (HaCat) -3.68% | max response (KB-3-1) -7.55% | max response (NIH3T3 [1]) -5.28% | outcome (MCC-13) | outcome (MCC-26) | outcome (MKL-1) | outcome (MKL-2) | outcome (UISO) | outcome (WaGa)

CCCCC1(COC(=O)CCC(=O)O)C(=O)N(c2ccccc2)N(c2ccccc2)C1=O
inactive: Potency (PC49) | Potency (SC27B) | Potency (TAB109) | Potency (TAB113) | Potency (TAB165) | Potency (W2) | outcome (CRL-7250) | max response (HEK293) -6.41% | max response (HaCat) -4.26% | max response (KB-3-1) 2.02% | outcome (NIH3T3 [1]) | outcome (MCC-13) | outcome (MCC-26) | outcome (MKL-1) | outcome (MKL-2) | outcome (NIH3T3 [2]) | outcome (UISO) | outcome (WaGa)

Nc1ccc(C(=O)Oc2ccccc2)c(O)c1
inactive: Potency (PC49) | Potency (SC27B) | Potency (TAB109) | Potency (TAB113) | Potency (TAB165) | Potency (W2) | max response (CRL-7250) 2.06% | max response (HEK293) 0.228% | max response (HaCat) -1.24% | max response (KB-3-1) -4.49% | outcome (NIH3T3 [1]) | outcome (MCC-13) | outcome (MCC-26) | outcome (MKL-1) | outcome (MKL-2) | outcome (NIH3T3 [2]) | outcome (UISO) | outcome (WaGa)
